Consider 43 compounds from PubChem BioAssay (NCATS).

The target in test [1] is Aldehyde dehydrogenase, mitochondrial (Homo sapiens) (UniProt P05091). The experiment in a line: qHTS for Inhibitors of the Aldehyde Dehydrogenase Family (ALDH2) Primary screen (AID 2061308). Note: nearly all actives have a fitted effect of over 55% in size. On the technique in general: qHTS replaces the single test concentration by a dilution series.
In test [2] the target is Retinaldehyde dehydrogenase 3 (Homo sapiens) (UniProt P47895). The experiment in a line: qHTS for Inhibitors of the Aldehyde Dehydrogenase Family (ALDH1A3) Primary screen (AID 2061315).

The structures appear in SMILES notation. Inconclusive results are not listed. Entries that show only a call come without a potency. Active and inactive are the calls of the source. Calls come from the whole dose curve; as a rule, active = well fitted curve in the direction sought with a large enough effect; inconclusive = small, poorly fitted or top-dose-only effect, or another doubt; inactive = no such curve, though single readings can be large; an effect the other way counts as inactive or inconclusive.

Take `Cc1cc2c(s1)c(C#N)c(C(=O)NCc1ccccc1F)n2C`: the Potency entry in test [1] and in test [2] was “inactive” each time.

Take `O=S(=O)(c1ccc2c(c1)OCCO2)N1CCCN(S(=O)(=O)c2c(F)cccc2F)CC1`: the Potency entry in test [1] and in test [2] was “inactive” each time.

On to `CC(=O)N1CCc2cc(S(=O)(=O)N3CCN(S(=O)(=O)c4c(F)cccc4F)CC3)ccc21`, for which the Potency result in test [1] and in test [2] was “inactive” in each case.

With `Cc1ccc(S(=O)(=O)Nc2cnccc2C(=O)Nc2nc(-c3ccc(C)c(C)c3)cs2)cc1`, the Potency entry in test [1] and in test [2] was “inactive” each time.

With `N#Cc1ccnc(N2C(=O)CC[C@H]2C(=O)N(c2cncc(F)c2)[C@@H](C(=O)NC2CC(F)(F)C2)c2ccccc2Cl)c1`, the Potency result in test [1] and in test [2] was “inactive” throughout.

`CN(C)c1ccc(-c2cc(O)c3ncccc3c2)cc1`: the Potency result in test [1] and in test [2] was “inactive” throughout.

As to `CN1CCCC1CCNc1ncnc2ccc(-c3ccc4c(c3)OCO4)cc12` (stereo unspecified), the Potency entry in test [1] and in test [2] was “inactive” throughout.

For the compound `COc1cnc(-c2ccccc2C(C)C)nc1NCc1ccc(-c2cccnc2)cc1`, the Potency result in test [1] and in test [2] was “inactive” each time.

`CC(=O)N1CCN(C(=O)COC(=O)c2ccc([S+](C)(=O)[O-])c([N+](=O)[O-])c2)CC1`: the Potency entry in test [1] and in test [2] was “inactive” each time.

With `N#Cc1ccc(C[C@@H](NS(=O)(=O)c2ccc(C(=O)O)cc2)C(=O)O)cc1`, the Potency result in test [1] and in test [2] was “inactive” in each case.

`CC(=O)c1ccc(N2CCN(S(=O)(=O)c3ccc4c(c3)CC(=O)N4)CC2)cc1`: the Potency result in test [1] and in test [2] was “inactive” in each case.

Take `COc1ccc(C2Nc3ccccc3C(=O)N2Cc2ccccc2)cc1COc1cccc(C)c1` (stereo unspecified): the Potency entry in test [1] and in test [2] was “inactive” throughout.

For `COc1ccc2nc(-c3ccc(N(C)C)cc3)sc2c1`, the Potency entry in test [1] and in test [2] was “inactive” each time.

`CC(=O)O[C@@H]1CC[C@@]2(C)C(CC[C@]3(C)C2[C@H](O)C=C2[C@H]4[C@@H](C)[C@H](C)CC[C@]4(C)CC[C@]23C)[C@@]1(C)C(=O)O` (stereo partly specified): the Potency result in test [1] and in test [2] was “inactive” in each case.

With `O=C(c1c(F)cccc1F)N1CCN(S(=O)(=O)c2ccc3c(c2)OCCO3)CC1`, the Potency result in test [1] and in test [2] was “inactive” in each case.

Turning to `NC(=O)C1CCN(c2ncc(Br)cn2)CC1`, the Potency entry in test [1] and in test [2] was “inactive” throughout.

For `O=C(OCC#CCSc1nnc(-c2ccc3ccccc3c2)o1)c1ccsc1`, the Potency result in test [1] and in test [2] was “inactive” in each case.

Consider `CC(C)(C)NS(=O)(=O)c1cccc(-c2nnc(SCc3ccc(C(=O)O)cc3)n2-c2ccccc2)c1`, for which the Potency entry in test [1] and in test [2] was “inactive” throughout.

As for `O=[S+]([O-])(c1cc2ccccc2o1)N1CCN([S+](=O)([O-])c2c(F)cccc2F)CC1`, the Potency entry in test [1] and in test [2] was “inactive” throughout.

As for `COc1ccc(-c2ccc3nnc(-c4ccccc4OC)n3n2)cc1OC`, the Potency entry in test [1] and in test [2] was “inactive” each time.

Regarding `N#Cc1ccc(S(=O)(=O)N2CCN(S(=O)(=O)c3ccc4c(c3)OCCO4)CC2)cc1`, the Potency entry in test [1] and in test [2] was “inactive” throughout.

For `O=C(O)c1ccc2c(c1)C(=O)N([C@]1(C(=O)O)CC1c1ccccc1)C2=O` (stereo partly specified), the Potency entry in test [1] and in test [2] was “inactive” throughout.

`Cc1ccc(-c2cc(C(=O)Nc3ccc(-n4cccn4)cc3)c3ccccc3n2)cc1C`: the Potency entry in test [1] and in test [2] was “inactive” in each case.

In the case of `c1nc(NCC2CCCC2)c2cc(-c3ccc4c(c3)OCO4)ccc2n1`, the Potency entry in test [1] and in test [2] was “inactive” in each case.

Consider `Cc1cc2c(s1)c1cnn(Cc3ccc4ccccc4c3)c(=O)c1n2C`, for which the Potency result in test [1] and in test [2] was “inactive” each time.

On to `O=C(Nc1ccc(S(=O)(=O)Nc2nccs2)cc1)c1ccncc1`, for which the Potency entry in test [1] and in test [2] was “inactive” each time.

For the compound `Nc1nc(NCc2ccc(-c3ccnc(C(F)(F)F)c3)cc2)c2ccccc2n1`, the Potency entry in test [1] and in test [2] was “inactive” throughout.

Consider `Cc1ccc(-c2cc(C(=O)N(C)c3ccccc3)c3ccccc3n2)cc1C`, for which the Potency entry in test [1] and in test [2] was “inactive” in each case.

Regarding `COc1cc(O)c(C(CC(=O)N2CC(C)NC(C)C2)c2ccc3c(c2)OCO3)c(OC)c1` (stereo unspecified), the Potency result in test [1] and in test [2] was “inactive” throughout.

Turning to `COc1ccnc(NC(=S)N2CCN(c3ccc4ccccc4n3)CC2)c1`, the Potency result in test [1] and in test [2] was “inactive” each time.

With `Cc1ccc(N(C)S(=O)(=O)c2ccc3c(c2)CCC(=O)N3)cc1C`, the Potency result in test [1] and in test [2] was “inactive” in each case.

Regarding `CCOc1ccc(CCNC(=O)c2csc(Br)n2)cc1OCC`, the Potency entry in test [1] and in test [2] was “inactive” each time.

Turning to `CCOC(=O)c1ccc(-n2c(C)cc(-c3nnc4n3CCCCC4)c2C)cc1`, the Potency entry in test [1] and in test [2] was “inactive” each time.

On to `FC(F)(F)c1ccccc1-c1nc(NCc2ccc(-c3ccc(Cl)cc3)cc2)c2ccccc2n1`, for which the Potency result in test [1] and in test [2] was “inactive” each time.

For the compound `CCOc1ccc(CCNC(=O)c2ccc3ccccc3n2)cc1OCC`, the Potency result in test [1] and in test [2] was “inactive” in each case.

On to `COc1ccc(OC)c(C2=Nn3c(nnc3-c3ccccc3OC)SC2)c1`, for which the Potency entry in test [1] and in test [2] was “inactive” in each case.

Turning to `Cn1c2cc(C#N)sc2c2cnn(Cc3ccc(F)cc3)c(=O)c21`, the Potency result in test [1] and in test [2] was “inactive” each time.

For `Cc1ccnc(NC(=S)N2CCN(c3cccc(C(F)(F)F)c3)C2)c1`, the Potency result in test [1] and in test [2] was “inactive” in each case.

In the case of `COc1cccc(CNc2ccc(S(=O)(=O)Nc3cccnc3)cc2)c1O`, the Potency result in test [1] and in test [2] was “inactive” throughout.

For `O=C(/C=C/c1ccc(F)cc1)Nc1cccc([S+](=O)([O-])Nc2ccccc2F)c1`, the Potency entry in test [1] and in test [2] was “inactive” in each case.

For `COC(=O)c1ccccc1NC(=O)c1ccccc1OC(F)F`, the Potency entry in test [1] and in test [2] was “inactive” each time.

Take `O=C(CSc1nnc(-c2cccc(S(=O)(=O)N3CCCC3)c2)n1-c1ccccc1)Nc1ccc(Cl)cc1`: the Potency entry in test [1] and in test [2] was “inactive” each time.

On to `O=C(NCc1ccccc1)n1cc(P(=S)(c2ccccc2)c2ccccc2)c2ccccc21`, for which the Potency result in test [1] and in test [2] was “inactive” in each case.
